42 molecules from PubChem BioAssay (Tox21) can be followed below.

Inconclusive results are not listed. The source made the active and inactive calls. Unless noted, calls follow the shape of the dose curve; as a rule, active = well fitted curve in the direction sought with a large enough effect in the repeat runs; inconclusive = weak or mixed curves; inactive = no such curve, though single readings can be large; an effect the other way counts as inactive or inconclusive.

The nature of assay [1]: qHTS assay to identify small molecule antagonists of the glucocorticoid receptor (GR) signaling pathway - cell viability counter screen (AID 720693; also: nearly all actives have a fitted effect of over 55% in size). (In general: In qHTS, concentration-response curves come from the screen itself.)
Assay [2] in a line: qHTS assay for identifying genotoxic compounds that show differential cytotoxicity against isogenic chicken DT40 cell lines with known DNA damage response pathways - Rev3 mutant cell line (AID 743014). Also: nearly all actives have a fitted effect of over 55% in size. Also: potency is read from the fitted curve at half-maximal effect.
The nature of assay [3]: qHTS assay for identifying genotoxic compounds that show differential cytotoxicity against isogenic chicken DT40 cell lines with known DNA damage response pathways - Rad54/Ku70 mutant cell line (AID 743015). Also: nearly all actives have a fitted effect of over 60% in size. Also: potency is read from the fitted curve at half-maximal effect.
Assay [4] can be described thus: qHTS assay to identify small molecule antagonists of the androgen receptor (AR) signaling pathway - cell viability counter screen (AID 743033; also: nearly all actives have a fitted effect of over 45% in size).
Assay [5] is described as follows: qHTS assay to identify small molecule antagonists of the androgen receptor (AR) signaling pathway using the MDA cell line - cell viability counter screen (AID 743041; also: nearly all actives have a fitted effect of over 45% in size). An outline of the steps: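 Using the breast carcinoma line MDA-kb2 AR-luc, test chemicals were co-incubated with R1881 for 16 h; CellTiter-Fluor reagent, added at 15.5 h, provided a fluorescence measure of live cells.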

Assay [6] can be described thus: qHTS assay to identify small molecule antagonists of the thyroid receptor (TR) signaling pathway - cell viability counter screen (AID 743064). Also: nearly all actives have a fitted effect of over 50% in size. Also: potency is read from the fitted curve at half-maximal effect. An outline of the steps: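 Fluorescence from CellTiter-Fluor, added after 23.5 h exposure at 37 °C, reported viability of GH3.TRE-Luc cells co-treated with compound and 1 nM T3. Measured in the same wells as the luciferase TR readout.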

In assay [7] the target is Androgen receptor (Homo sapiens) (UniProt P10275). Kind of assay: qHTS assay to identify small molecule antagonists of the androgen receptor (AR) signaling pathway (AID 743035; active = well fitted inhibition curve with a large enough effect in the signal ratio in the repeat runs, not every such curve was filed as active; the % refers to the signal ratio). An outline of the steps:
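Quantitative HTS of the Tox21 10K library used HEK293 AR-UAS-bla cells stimulated with R1881 alongside compound for 16 h at 37C, followed by beta-lactamase FRET detection (LiveBLAzer B/G, 2 h, RT).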

Assay [8] shares this target. Nature of the assay: qHTS assay to identify small molecule agonists of the androgen receptor (AR) signaling pathway using the MDA cell line (AID 743040; also: nearly all actives have a fitted effect of over 20% in size). An outline of the steps: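 Stable MMTV-luciferase reporter in MDA-kb2 cells; note the promoter carries GR as well as AR response elements. 16 h compound treatment, 37C, 0% CO2; ONE-Glo luminescence endpoint.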
The target is the same in assay [9]. Nature of the assay: qHTS assay to identify small molecule antagonists of the androgen receptor (AR) signaling pathway using the MDA cell line (AID 743042; also: nearly all actives have a fitted effect of over 55% in size). An outline of the steps:
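Antagonist mode: compounds plus R1881 agonist added to MDA-kb2 AR-luc cells, incubated 16 h at 37C. Luciferase reporter luminescence quantified, with multiplexed CellTiter-Fluor readout for cell viability.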

Assay [10] is described as follows: qHTS assay for identifying genotoxic compounds that show differential cytotoxicity against isogenic chicken DT40 cell lines with known DNA damage response pathways - wild type cell line (AID 743012). Also: nearly all actives have a fitted effect of over 60% in size. Also: potency is read from the fitted curve at half-maximal effect. An outline of the steps:
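Luminescent ATP viability signal (CellTiter-Glo, 30 min RT) recorded after wild type DT40 cells were incubated with compounds for 40 h at 37 C/5% CO2.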

Chain of Androgen receptor (Homo sapiens) (P10275 whole entry, looked up): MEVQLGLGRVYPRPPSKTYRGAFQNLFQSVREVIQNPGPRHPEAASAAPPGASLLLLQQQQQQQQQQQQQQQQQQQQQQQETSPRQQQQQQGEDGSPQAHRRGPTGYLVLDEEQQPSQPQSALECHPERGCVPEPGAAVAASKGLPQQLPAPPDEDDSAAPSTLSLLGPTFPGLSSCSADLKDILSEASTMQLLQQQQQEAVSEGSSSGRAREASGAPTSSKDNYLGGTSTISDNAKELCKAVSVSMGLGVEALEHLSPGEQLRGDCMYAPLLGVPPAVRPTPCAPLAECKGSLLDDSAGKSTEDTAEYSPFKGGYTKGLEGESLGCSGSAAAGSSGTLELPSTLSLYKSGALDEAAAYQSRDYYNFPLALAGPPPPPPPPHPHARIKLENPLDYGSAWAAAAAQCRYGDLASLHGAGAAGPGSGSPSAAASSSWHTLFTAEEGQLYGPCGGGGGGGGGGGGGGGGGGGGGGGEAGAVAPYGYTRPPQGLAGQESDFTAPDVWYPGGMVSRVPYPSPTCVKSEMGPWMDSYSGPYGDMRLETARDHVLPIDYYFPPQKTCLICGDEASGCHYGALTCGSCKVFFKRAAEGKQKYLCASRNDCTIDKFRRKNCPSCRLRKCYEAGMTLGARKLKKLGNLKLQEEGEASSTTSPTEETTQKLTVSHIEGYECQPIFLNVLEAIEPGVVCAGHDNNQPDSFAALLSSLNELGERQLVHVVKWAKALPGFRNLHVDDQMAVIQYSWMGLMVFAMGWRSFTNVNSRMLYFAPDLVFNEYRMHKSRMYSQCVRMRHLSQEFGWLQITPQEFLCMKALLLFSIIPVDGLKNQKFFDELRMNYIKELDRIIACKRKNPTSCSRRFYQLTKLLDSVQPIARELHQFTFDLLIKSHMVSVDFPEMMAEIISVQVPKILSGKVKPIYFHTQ

For the molecule `O=[N+]([O-])c1cc(Cl)c(Cl)c(Cl)c1`, the Potency result in assay [1], in [2], in assay [3], in assay [4], in assay [5] and in assay [6] was “inactive” throughout.

For `CC(Cl)(Cl)[N+](=O)[O-]`, the Potency entry in assay [1], in [2], in assay [3], in assay [4], in [7] and in assay [8] was “inactive” in each case. Further, the Potency entry in assay [5] and in assay [6] was “inactive” in each case. In [9], the molecule was classed as inactive.

In the case of `CC(C)(C)NCC(O)c1cc(Cl)c(N)c(Cl)c1` (configuration not stated), the Potency result in [1], in [10], in assay [7], in assay [8] and in assay [5] was “inactive” in each case. Moreover, the molecule was classed as inactive in assay [9].

For the molecule `CC1=NNC(=O)N(/N=C/c2cccnc2)C1`, the Potency entry in assay [1], in [10], in assay [4], in [5] and in assay [6] was “inactive” each time.

As for `CC1(C)C(=O)NC(=O)NC1=O`, the Potency result in [1], in assay [10], in assay [4], in [5] and in assay [6] was “inactive” each time.

Consider `CC(=O)CC(c1ccc(Cl)cc1)c1c(O)c2ccccc2oc1=O` (configuration not stated), for which the Potency entry in assay [1], in assay [2], in assay [3], in assay [4], in assay [5] and in assay [6] was “inactive” in each case.

In the case of `O=[N+]([O-])c1cccc2c([N+](=O)[O-])cccc12`, the Potency entry in [1], in [10], in [4], in [7], in [8] and in [5] was “inactive” each time. In assay [6], the Potency entry was “inactive”. Also, the outcome in assay [9] was inactive.

As for `COc1cccc(C(=O)NN(C(=O)c2cc(C)cc(C)c2)C(C)(C)C)c1C`, in assay [1], the Potency result is “inactive”. The Potency in assay [2] was 68.6 µM (active).

Turning to `CN1C[C@@H](NS(=O)(=O)N(C)C)C[C@@H]2c3cccc4c3c(cn4C)C[C@H]21`, the Potency entry in assay [1] and in assay [5] was “inactive” each time. Further, in assay [10], the Potency is 21.1 µM (active).

As to `CCOP(=S)(Oc1cnc(C(C)(C)C)nc1)OC(C)C` (configuration not stated), the Potency result in [1], in assay [4] and in assay [5] was “inactive” throughout. The results for the Potency in [2] and in assay [3] were 27.3 µM (active) and 48.6 µM (active), respectively.

On to `CC(C1CC1)C(O)(Cn1cncn1)c1ccc(Cl)cc1` (configuration not stated), for which the Potency result in assay [1], in assay [4], in assay [5] and in assay [6] was “inactive” throughout. Also, the Potency in assay [10] was 48.3 µM (active).

On to `CCOC(=O)N(C)C(=O)CSP(=S)(OCC)OCC`, for which the Potency result in [1], in assay [5] and in [6] was “inactive” in each case. The Potency was 30.6 µM (active) in [10] and 24.3 µM (active) in assay [3].

As to `C#CCN1C(=O)COc2cc(F)c(N3C(=O)C4=C(CCCC4)C3=O)cc21`, the Potency entry in assay [1], in [4], in assay [8], in assay [5] and in assay [6] was “inactive” throughout. For the same molecule, the Potency in assay [10] was 61.1 µM (active).

Turning to `CCCCOC(=O)c1ccccc1C(=O)O`, the Potency result in assay [1], in assay [2], in assay [3], in assay [4], in assay [7] and in [8] was “inactive” throughout. The Potency entry in assay [5] and in [6] was “inactive” throughout. In addition, the outcome in assay [9] was inactive.

On to `Cc1ccccc1CO[C@@H]1C[C@@]2(C(C)C)CC[C@]1(C)O2`, for which the Potency result in assay [1], in [4], in assay [7], in assay [8], in assay [5] and in assay [6] was “inactive” each time. For the same molecule, the Potency in [2] is 48.6 µM (active); in assay [3], 54.5 µM (active).

`O=C(Nc1ccccc1)c1ccccc1I`: the Potency entry in [1], in assay [4], in assay [8], in assay [5] and in assay [6] was “inactive” throughout. The Potency in assay [2] was 27.3 µM (active); in assay [3], 61.1 µM (active). The molecule was classed as inactive in assay [9].

For `O=C(NCO)NCO`, the Potency entry in assay [1], in assay [10], in assay [4] and in assay [5] was “inactive” each time.

Consider `Cc1ncc(CNC(=O)N(CCCl)N=O)c(N)n1`, for which the Potency result in [1], in assay [10], in assay [4], in assay [5] and in assay [6] was “inactive” each time.

Turning to `O=C(N[C@H]1CN2CCC1CC2)c1cc2ccoc2cn1`, the Potency result in assay [1], in assay [10], in [4], in assay [7], in assay [8] and in assay [5] was “inactive” throughout. Further, in [6], the Potency result is “inactive”. The call in assay [9] was inactive.

`CC(C)(C)OC(=O)c1ncn2c1[C@@H]1CCCN1C(=O)c1c(Br)cccc1-2`: the Potency entry in assay [1], in [4], in assay [5] and in assay [6] was “inactive” throughout. Besides, the Potency in assay [10] is 26.6 µM (active).

On to `COC(=O)C(C)Oc1ccc(Oc2ccc(Cl)cc2Cl)cc1` (configuration not stated), for which the Potency result in assay [1], in assay [4] and in assay [5] was “inactive” throughout. Also, the Potency in assay [3] was 68.6 µM (active).

With `CC(C)[N+](=O)[O-]`, the Potency result in [1], in [2], in assay [3], in [4], in assay [5] and in [6] was “inactive” each time.

Turning to `CC1=C(C(=O)Nc2ccccc2)S(=O)(=O)CCO1`, the Potency entry in [1] and in assay [4] was “inactive” in each case. The Potency in assay [2] was 15.3 µM (active); in assay [3] it was 17.2 µM (active); in assay [6], 30.6 µM (active).

`CCC/C(=N\OCC)C1=C(O)CC(CC(C)SCC)CC1=O` (configuration not stated): the Potency result in assay [1], in assay [5] and in [6] was “inactive” in each case. In addition, the Potency in assay [2] was 61.5 µM (active).

`O=C(Oc1ccc(Br)cc1)N1CCN2CCC1CC2`: the Potency result in assay [1], in assay [4] and in assay [5] was “inactive” in each case. In addition, the Potency in assay [3] is 61.1 µM (active).

For `CN1CCN(C(=O)O[C@H]2c3nccnc3C(=O)N2c2ccc(Cl)cn2)CC1`, the Potency entry in assay [1], in [3], in assay [4], in assay [5] and in [6] was “inactive” each time.

For the molecule `Cc1ncc2n1-c1ccc(Cl)cc1C(c1ccccc1F)=NC2`, the Potency result in assay [1], in assay [2], in assay [4] and in [5] was “inactive” in each case.

In the case of `CN(C)CCc1ccc(O)cc1`, the Potency result in assay [1], in [2], in [3], in [5] and in assay [6] was “inactive” in each case.

For the molecule `BrCCCCCCBr`, the Potency result in assay [1], in assay [2], in assay [3], in assay [5] and in [6] was “inactive” each time.

In the case of `CSc1ccc(C(=O)C(C)(C)N2CCOCC2)cc1`, the Potency entry in assay [1], in [4], in assay [5] and in assay [6] was “inactive” in each case. In addition, the Potency in assay [2] was 68.6 µM (active).

Turning to `N#CCNCC#N`, the Potency result in assay [1], in [2], in [3], in assay [4], in assay [5] and in [6] was “inactive” in each case.

In the case of `C=C(C)[C@@H]1CC=C(C=O)CC1`, the Potency result in assay [1], in assay [5] and in assay [6] was “inactive” in each case. Besides, the Potency in assay [2] was 61.1 µM (active); in assay [3], 54.5 µM (active).

Take `[As]#[In]`: the Potency entry in [1], in assay [2], in [4], in [5] and in assay [6] was “inactive” each time.

On to `CSc1nc(N=[N+]=[N-])nc(NC(C)C)n1`, for which the Potency result in [1], in [4], in assay [5] and in assay [6] was “inactive” in each case. Further, the Potency in [2] is 61.1 µM (active).

Consider `C[C@]1(O)CC[C@H]2[C@@H]3CCC4=CC(=O)CC[C@]4(C)[C@@]3(F)[C@@H](O)C[C@@]21C`, for which the Potency result in assay [1], in assay [2], in [3] and in assay [5] was “inactive” throughout.

In the case of `O=C(O)C(Br)CBr` (configuration not stated), the Potency entry in [1], in assay [3], in assay [4], in assay [5] and in assay [6] was “inactive” each time.

For the molecule `COC(=O)COc1ccc(Cl)cc1Cl`, the Potency entry in [1], in assay [2], in assay [4], in assay [5] and in assay [6] was “inactive” in each case.

On to `CCOc1nc(C(Cl)(Cl)Cl)ns1`, for which the Potency entry in assay [1], in assay [2], in [3], in assay [4], in assay [5] and in assay [6] was “inactive” throughout.

Take `OC(c1ccccc1)(c1ccccc1)C1CCNCC1`: the Potency result in [1], in assay [2], in assay [4] and in assay [5] was “inactive” in each case.

`CC1(C)COP(Oc2ccccc2)OC1`: the Potency result in assay [1], in assay [2], in assay [3], in assay [7], in [8] and in assay [5] was “inactive” throughout. Also, the Potency result in assay [6] is “inactive”. For the same molecule, the molecule was classed as inactive in assay [9].

Consider `CC(C)CC(N(C)C)C1(c2ccc(Cl)cc2)CCC1` (configuration not stated), for which the Potency result in assay [1], in assay [2], in assay [4] and in [5] was “inactive” each time.

In the case of `ClC(Br)Br`, the Potency entry in [1], in assay [2], in assay [4], in assay [5] and in assay [6] was “inactive” throughout.
